Experiment [1] can be described thus: polyglutamine-triggered caspase-3 activation inhibitors, cell-based (AID 1583). The note with it: polyglutamine-induced caspase-3 activation, cell assay; stronger effect = higher value;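 tested at 10 µM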.
Experiment [2] is described as follows: suppressors of polyQ aggregation in yeast, 75Q-TubU reporter (AID 1593). The note with it: Yeast 75Q polyglutamine aggregation reporter.
A short description of experiment [3]: rescue of polyQ-huntingtin neuronal dysfunction in worms, whole organism, C. elegans mechanosensory neurons, N-terminal huntingtin (AID 1599). The note with it: touch response, stronger effect = higher value.
A short description of experiment [4]: inhibitors of mitochondrial cytochrome c release, biochemical, purified mitochondria (AID 1603).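 Further: mouse liver mitochondria challenged with calcium chloride; signal normalized to the plate average as 100%.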 To be noted: stronger effect = lower value.
The nature of experiment [5]: inhibitors of polyQ protein aggregation (AID 1604). The note with it: polyglutamine-induced protein aggregation inhibition assay; stronger effect = higher value; tested at 2.5 µM.
A short description of experiment [6]: enhancers of glutamate uptake in motor neurons, MN-1 cell line (AID 1612).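 Further: tested at 1 µM final; 0% = mean of DMSO vehicle wells on each plate; positive means more glutamate uptake than control and negative means less.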 The note with it: MN-1 motor neuron cells, stronger effect = higher value.
A short description of experiment [7]: suppressors of polyglutamine aggregation in yeast, 75Q-TubH (AID 1616). To be noted: S. cerevisiae 75Q-TubH polyglutamine aggregation suppression; stronger effect = higher value.
Experiment [8] is described as follows: hESC survival regulators, cell-based (AID 493140).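 Further: cells exposed to compounds for four days before counting.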 To be noted: human embryonic stem cell survival screen; stronger effect = higher value.
Experiment [9] is described as follows: Cy5 fluorescence interference with SSB-bound oligo, artefact control for HCV NS3 helicase inhibitor project, biochemical, NIH Clinical Collection, E. coli SSB (AID 743268).
Experiment [10] has as its system Hepatitis C virus NS3 helicase. The experiment in a line: HCV NS3 helicase inhibitors, primary screen, biochemical, fluorescence polarization, NIH Clinical Collection (AID 743270). To be noted: NS3 helicase binding to Cy5-dT15 DNA, stronger effect = higher value, concentration not given here. Background: In fluorescence polarisation assays a small probe gives low polarisation when free and higher when bound to something large.

For experiment [11], the target named is Single-stranded DNA-binding protein (Escherichia coli (strain K12)) (UniProt P0AGE0). The experiment in a line: E. coli SSB displacement from DNA, counter-screen for HCV NS3 helicase inhibitor project, biochemical, fluorescence polarization, NIH Clinical Collection (AID 743271; in the data active means inhibition above about 28%). The note with it: stronger effect = higher value, concentration not given here. On the technique in general: Counterscreens check selectivity or assay interference.

Experiment [12] in a line: fluorescence interference in NS3h assay format, artefact control for HCV NS3 helicase inhibitor project, biochemical, NIH Clinical Collection (AID 743272).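 Further: HCV NS3 helicase with a Cy5 labelled single stranded DNA probe.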 The note with it: fluorescence interference counterscreen, stronger effect = lower value.
Experiment [13] is described as follows: modulation of C. elegans fzo-1 (AID 1259413).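 Further: fzo-1 mutant C. elegans worms in liquid wells.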 The note with it: C. elegans fzo-1 modulator screen, mean read-out; stronger effect = higher value.
Experiment [14] can be described thus: viability rescue of complex I mutant cybrids, primary screen, cell-based, galactose medium, ATP luminescence (AID 1645843;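 active means z-score of at least 1.8 in each of two replicates, scored against plate mean and spread of sample wells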;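 further: positive z means more ATP and so rescue of galactose-driven cybrid death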). The note with it: complex I mutant cybrid cells, 72 h, stronger effect = higher value.
A further experiment deals with F380Y/beta1. The experiment in a line: modulators of BK channel variants, profiling panel, selectivity assay, cell-based, U2OS BacMam, thallium flux, beta subunits (AID 1259406;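 active means thallium flux through the channel raised or lowered by more than 3 SD from vehicle-only wells, actives on both sides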;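 further: initial slope of Thallos dye fluorescence rise after thallium is added; log ratio against the mean of 0.3% DMSO vehicle wells on the same plate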). The note with it: at 30 µM.
The test system of the next experiment is F380Y/beta4. Described as above. To be noted: at 30 µM.
Another experiment relates to R275C/beta4. The description is as above. To be noted: at 30 µM.
In a further experiment the test system is R275C/Slo1WT/beta2. The experiment is described as above. To be noted: at 30 µM.
Experiment [15] is described as follows: liver-stage malaria parasite growth inhibition, primary screen, cell-based, HepG2, luciferase luminescence, HepG2 viability (AID 624349; in the data active means parasite load remaining mostly below about 12%, no sharp cut-off; inactive means mostly above about 10%;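 further: 100% = mean of DMSO negative control wells on the same plate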). To be noted: P. berghei liver stage in HepG2, luciferase luminescence, concentration not given here; parasite load remaining: stronger effect = lower value; viability: measured here: HepG2 viability without parasites.

Molecules are shown by their SMILES. “And” between values parts separate entries of the source, which are not always exact repeats. Equal values may be shown once. For part of these data: Potency and affinity values are given separately. The source made the active and inactive calls. Unless noted, how the calls were made is not given here.

Usually inhibition stands for the drop in the measured response relative to a control, in per cent. The viability is a read-out of living cells in per cent, often relative to untreated cells.

As for `CC(C)NCC(O)c1cc(O)cc(O)c1` (centres undefined), the inhibition was 11.6% in [1], -5% (inactive) in experiment [10] and -4.29% (inactive) in experiment [11]. Moreover, the score in experiment [2] is 1.21. Further, the rescue above control in experiment [3] was -1.18. In addition, the cytochrome c release ratio in [4] is 0.62. Besides, the inhibition of aggregation in experiment [5] was 83.9%. Also, the glutamate uptake change in experiment [6] was -18.3%. The molecule further came in with an aggregation suppression score in experiment [7] of 1.15. For the same molecule, the survival in experiment [8] was 10.4 (inactive). Moreover, the fluorescence ratio in experiment [9] was 1.05 (inactive); in [12], 1.02 (inactive). For the same molecule, the mean signal in [13] is 261 (inactive). Also, the z-score in experiment [14] is 0.07 (inactive) and 1.61 (inactive). In addition, the log fold change Tl+ flux in the experiment on F380Y/beta1 was 0.0393 (inactive); in the experiment with F380Y/beta4, -0.0531 (inactive); in the experiment on R275C/beta4 it was 0.0475 (inactive); in the experiment on R275C/Slo1WT/beta2 it was 0.0212 (inactive).

In the case of `CN(C)CCC[C@@]1(c2ccc(F)cc2)OCc2cc(C#N)ccc21`, in [15], the parasite load remaining is 78.9% (inactive) and 44.8% (inactive). Besides, the viability in experiment [15] was 63.5% and 102%. Further, the figures for the fluorescence ratio in experiment [9] and in experiment [12] were 1.05 (inactive) and 0.96 (inactive), respectively. For the same molecule, the inhibition in [10] was -1.98% (inactive); in experiment [11], 6.83% (inactive). Also, the mean signal in experiment [13] is 287 (inactive). For the same molecule, the z-score in experiment [14] was 0.15 (inactive) and 0.43 (inactive). For the same molecule, the log fold change Tl+ flux in the experiment on F380Y/beta1 was -0.0013 (inactive); in the experiment on F380Y/beta4, 0.042 (inactive); in the experiment on R275C/beta4 it was 0.0144 (inactive); in the experiment with R275C/Slo1WT/beta2 it was 0.0208 (inactive).

On to `OC(CCN1CCCCC1)(c1ccccc1)C1CCCCC1` (centres undefined), for which the inhibition in [1] was -21%; in experiment [10] it was -5.91% (inactive); in experiment [11], -2.76% (inactive). The score in experiment [2] turned out to be 1.21. The rescue above control in experiment [3] turned out to be 1.37. Also, in experiment [4], the cytochrome c release ratio is 1.32. This molecule gave an inhibition of aggregation in experiment [5] of 88.9%. Besides, the glutamate uptake change in experiment [6] is -20.9%. In addition, in [7], the aggregation suppression score turned out to be 1.42. Also, the survival in experiment [8] was 3.42 (inactive). Further, the fluorescence ratio was 0.99 (inactive) in experiment [9] and 0.95 (inactive) in experiment [12]. The mean signal in experiment [13] is 211 (inactive). In [14], the z-score was -0.545 (inactive) and -0.525 (inactive). In addition, the log fold change Tl+ flux in the experiment on F380Y/beta1 is 0.00768 (inactive); with F380Y/beta4 it was 0.0698 (inactive); in the experiment on R275C/beta4, 0.0638 (inactive); with R275C/Slo1WT/beta2 it was 0.0146 (inactive).

Consider `Cc1onc(-c2ccccc2)c1-c1ccc(S(N)(=O)=O)cc1`, for which the parasite load remaining in experiment [15] was 163% (inactive) and 88.9% (inactive). Further, the viability in experiment [15] is 90.7% and 71.3%. For the same molecule, the fluorescence ratio in experiment [9] was 1 (inactive); in experiment [12] it was 0.93 (inactive). Also, the inhibition was -1.19% (inactive) in experiment [10] and -2.41% (inactive) in experiment [11]. Moreover, in experiment [13], the mean signal is 275 (inactive). Besides, the z-score in experiment [14] was -0.505 (inactive). In addition, the log fold change Tl+ flux in the experiment on F380Y/beta1 was 0.0307 (inactive); in the experiment with F380Y/beta4 it was 0.0618 (inactive); in the experiment on R275C/beta4, 0.0327 (inactive); in the experiment on R275C/Slo1WT/beta2, -0.0445 (inactive).

Take `CCCSc1ccc2nc(NC(=O)OC)[nH]c2c1`: the values for the inhibition in [1], in [10] and in experiment [11] were 25.8%, -2.27% (inactive) and -1.24% (inactive), respectively. Besides, the score in experiment [2] amounted to 0.16. Moreover, the rescue above control in experiment [3] was -16.6. In addition, the cytochrome c release ratio in [4] was 0.88. In [5], the inhibition of aggregation worked out at 11.8%. The glutamate uptake change in experiment [6] is 21.4%. Moreover, the aggregation suppression score in [7] came to 0.174. For the same molecule, the survival in [8] is 0.917 (inactive). Further, the fluorescence ratio in experiment [9] and in experiment [12] was 1.01 (inactive) throughout. In experiment [13], the mean signal was 254 (inactive). In addition, the z-score in experiment [14] was 0.56 (inactive) and -0.955 (inactive). The log fold change Tl+ flux was -0.0515 (inactive) with F380Y/beta1, -0.0654 (inactive) in the experiment on F380Y/beta4, -0.0656 (inactive) in the experiment on R275C/beta4 and -0.017 (inactive) in the experiment with R275C/Slo1WT/beta2.

As for `Cc1cccc(Nc2ccncc2S(=O)(=O)NC(=O)NC(C)C)c1`, the survival in [8] was 8.33 (inactive). In addition, the parasite load remaining in experiment [15] is 136% (inactive) and 72.2% (inactive) and 143% (inactive). Moreover, in experiment [15], the viability is 83% and 88.5% and 82%. Besides, the fluorescence ratio in experiment [9] is 1.01 (inactive); in experiment [12] it was 1.02 (inactive). The inhibition in experiment [10] is -1.19% (inactive); in experiment [11], -0.1% (inactive). For the same molecule, in experiment [13], the mean signal was 241 (inactive). The z-score in [14] is 1.21 (inactive). The log fold change Tl+ flux in the experiment on F380Y/beta1 is 0.0627 (inactive); with F380Y/beta4, -0.0278 (inactive); in the experiment with R275C/beta4, 0.029 (inactive); in the experiment with R275C/Slo1WT/beta2 it was 0.0277 (inactive).

Consider `C[C@@H]1O[C@@H](OC[C@H]2O[C@@H](Oc3c(-c4ccc(O)c(O)c4)oc4cc(O)cc(O)c4c3=O)[C@H](O)[C@@H](O)[C@@H]2O)[C@H](O)[C@H](O)[C@H]1O`, for which the inhibition in experiment [1] is 3.3%; in [10], 5.94% (inactive); in experiment [11], 11.4% (inactive). The molecule also displayed a score in experiment [2] of 1.12. Besides, the rescue above control in [3] stood at 13.8. Also, in experiment [4], the cytochrome c release ratio is 1.08. The same molecule registered an inhibition of aggregation in experiment [5] of 48.6%. Besides, the glutamate uptake change in experiment [6] stood at 32.8%. The molecule also gave an aggregation suppression score in [7] of 0.985. The parasite load remaining in [15] is 117% (inactive). In experiment [15], the viability came out at 84.5%. The fluorescence ratio was 0.95 (inactive) in [9] and 1.02 (inactive) in experiment [12]. Further, the mean signal in [13] is 242 (inactive). The log fold change Tl+ flux in the experiment with F380Y/beta1 was 0.04 (inactive); in the experiment on F380Y/beta4, -0.0248 (inactive); with R275C/beta4, -0.00112 (inactive); in the experiment with R275C/Slo1WT/beta2, 0.0255 (inactive).

In the case of `COc1ccc2cc(CCC(C)=O)ccc2c1`, the inhibition in experiment [1] is 10.1%; in experiment [10] it was -1.36% (inactive); in [11], 1.05% (inactive). The same molecule registered a score in [2] of 0.11. The cytochrome c release ratio in experiment [4] is 0.7. The molecule further had an inhibition of aggregation in experiment [5] of 91.3%. Further, in [6], the glutamate uptake change is 13.8%. For the same molecule, in experiment [7], the aggregation suppression score is 0.329. For the same molecule, the survival in experiment [8] was 4.83 (inactive). Moreover, the fluorescence ratio in experiment [9] was 0.1 (active); in experiment [12] it was 0.99 (inactive). Further, in experiment [13], the mean signal is 213 (inactive). Moreover, the z-score in [14] was 0.395 (inactive) and 0.51 (inactive). Moreover, the log fold change Tl+ flux in the experiment on F380Y/beta1 is -0.0534 (inactive); in the experiment with F380Y/beta4, -0.162 (active); with R275C/beta4 it was -0.216 (active); in the experiment on R275C/Slo1WT/beta2, -0.0751 (inactive).

Regarding `COc1cc(NC(C)CCCN)c2ncccc2c1` (centres undefined), the inhibition in [1] was 18.8%; in [10], -5% (inactive); in [11], 0.29% (inactive). Moreover, the score in [2] turned out to be 1.79. Besides, the rescue above control in [3] was 0. Also, the cytochrome c release ratio in experiment [4] stood at 0.68. The inhibition of aggregation in [5] was determined as 78.1%. Also, the glutamate uptake change in experiment [6] is -1.37%. Moreover, the aggregation suppression score in experiment [7] was 1.22. For the same molecule, the survival in experiment [8] is 5.33 (inactive). The values for the fluorescence ratio in experiment [9] and in [12] were 0.96 (inactive) and 0.86 (inactive), respectively. Also, the mean signal in experiment [13] is 225 (inactive). Further, the z-score in [14] was -1.43 (inactive) and -2.4 (inactive). The log fold change Tl+ flux in the experiment with F380Y/beta1 was -0.102 (inactive); with F380Y/beta4 it was -0.0853 (inactive); in the experiment with R275C/beta4 it was 0.0128 (inactive); with R275C/Slo1WT/beta2, -0.0635 (inactive).

(Values after PubChem BioAssay.)
